D1 antagonist = antagonists of human D1 dopamine receptor. activity change, negative = inhibition, % at 10 µM. 360,000 tested, 3.2% active. P21728. HEK293 TREx D1 cells, calcium flux, dopamine EC80; active compounds read low; in the data active = activity change below about -30%; note: % is set by controls: 0 for no effect and ±100 for the full control effect
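Using tetracycline-induced force-coupled D1 Hek293 cells and a calcium dye, signals were followed for 180 s after compound, then for 180 s after EC80 dopamine, to detect inhibitors.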
D3 antag = blocks the human D3 dopamine receptor. 360,000 tested, 2.5% active. AID 652054. D3R cells, DiscoveRx beta-arrestin luminescence, antagonist mode; active compounds read low. max response, negative = inhibition, %. P35462; in the data active = max response below about -50%; inconclusive = no clear call, values can overlap the other calls; note: % is set by controls: 0 for no effect and ±100 for the full control effect
Target sequence (P35462 whole entry, looked up): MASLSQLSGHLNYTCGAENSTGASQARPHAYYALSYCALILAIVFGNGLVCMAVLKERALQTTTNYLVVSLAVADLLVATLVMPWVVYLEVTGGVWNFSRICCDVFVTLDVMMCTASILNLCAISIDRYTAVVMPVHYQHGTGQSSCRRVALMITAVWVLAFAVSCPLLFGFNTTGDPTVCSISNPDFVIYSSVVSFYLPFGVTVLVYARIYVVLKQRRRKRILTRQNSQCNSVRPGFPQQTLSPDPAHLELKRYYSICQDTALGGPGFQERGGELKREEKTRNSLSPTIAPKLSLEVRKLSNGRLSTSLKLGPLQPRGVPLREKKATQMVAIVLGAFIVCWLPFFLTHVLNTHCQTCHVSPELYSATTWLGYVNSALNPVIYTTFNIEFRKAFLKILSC
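Cells plated overnight at 1500 cells/well, then exposed to library compounds with dopamine controls for 90 minutes at 37 degrees C. DiscoveRx reagent added for 30–60 minutes at room temperature; luminescence read, quantitative HTS format.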
DRD3 agonist = activates the human D3 dopamine receptor. P35462. D3R DiscoveRx beta-arrestin cells, luminescence, 90 min. max activation, %. 410,000 tested, 0.58% active. AID 652048; in the data active = max activation above about 30%; note: 0% is about no effect
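Cells at 1500/well, incubated overnight, then treated with pinned compounds (dopamine as control) for 90 min at 37 degrees C. DiscoveRx reagent added for 30 - 60 minutes at room temperature; luminescence read.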
D1 ag = human D1 receptor agonism. HEK293 T-REx D1 cells, calcium flux, agonist mode. activation, % at 2 µM. 360,000 tested, 1% active; in the data active = activation above about 30%; note: 0% is about no effect
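Agonism was scored from calcium flux recorded over 180 s (1 read/s) after pintool compound addition, following a 10-cycle baseline. Cells were inducible force-coupled HEK293 TREx D1, plated overnight at 30 C and loaded with no-wash calcium dye.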
D1 PAM = potentiators of human D1 dopamine receptor | P21728 | HEK293 TREx D1 cells, calcium flux, dopamine EC20 potentiation | potentiation, % at 10 µM | 360,000 tested, 0.036% active | AID 504651; in the data active = potentiation above about 30%; note: 0% is about no effect
Starred values were filed as active, the others as inactive; u = inconclusive; x = no result shown. Compounds with a hit are over-represented: about 6% of the library has one in this group of screens.

SMILES	D1 antagonist	D3 antag	DRD3 agonist	D1 ag	D1 PAM
CNCc1c(OCc2ccccc2)ccc2ccccc12	-44.8*	u	-21.2	25.3	-20.1
COc1ccc([C@H]2/C=C\CN(C(=O)C3CCCC3)[C@@H](C)C(=O)N2Cc2ccc(F)cc2)cc1	x	u	-20.3	x	x
CN(C)c1nc2ccc(OCCN3CCCCC3)cc2s1	2.7	-68.1*	-2.6	2.7	-4.6
COc1cccc2sc(N3CCN(C(=O)c4ccc([N+](=O)[O-])o4)CC3)nc12	5.2	-10.7	-8.0	1.5	1.1
O=C(COc1ccc(Br)cc1Cl)Nc1ncn[nH]1	5.5	x	-16.2	-0.9	-4.0
C#CCOCCOCCOCCNc1nc(N2CCN(C(=O)Cn3cc(CCCCN)nn3)CC2)nc(N2CCN(C(=O)Cn3cc(CCCCN)nn3)CC2)n1	1.2	33.5	-7.8	-2.7	-2.5
Clc1cccc(-c2ccc(CNCc3ccccn3)o2)c1	-23.9	-26.7	-15.9	12.1	-0.2
Cc1cccnc1CCNC(=O)CC1C(=O)NCCN1CC1CCCCC1 (stereo not drawn)	11.9	-2.5	-7.9	2.2	0.5
CC(C)(C)NC(=O)CSc1nc(-c2ccc(F)cc2)cs1	2.9	-21.7	5.5	2.1	0.1
O=C(CNC(=O)c1ccco1)OCC(=O)c1ccc(Cl)cc1	-12.7	23.2	-0.2	1.9	-0.5
CCn1cc([N+](=O)[O-])c(C(=O)N2CCCC2)n1	-0.5	11.1	32.3*	0.8	-0.7
COc1ccccc1OCc1ccc(C(=O)Nc2ccc(C)c(C)c2)o1	-20.0	x	-0.9	1.0	3.6
O=C(CCc1nc(-c2ccccc2F)no1)Nc1cccc(C(F)(F)F)c1	-29.4	x	-5.8	31.5*	-2.6
O=C(CNC(=O)c1ccco1)NCC(c1ccco1)N1CCCCC1 (stereo not drawn)	-2.2	-5.1	1.0	4.4	x
Oc1ccc(C(=S)N2CCN(c3cccc(Cl)c3)CC2)cc1	-9.5	-9.9	-4.2	2.6	0.2
COc1cc(/C=N/NC(=O)COc2cccc(F)c2)ccc1OS(=O)(=O)c1ccc(C)cc1	-12.4	-53.3*	-8.9	5.1	-4.2
Cc1cccc(/C=N/NC(=O)c2ccc(NC(=O)c3ccc(Cl)cc3)cc2)n1	-83.2*	u	-2.4	1.5	-11.9
CCN1C(=NCCc2ccccn2)N[C@@H](c2cccc(C(F)(F)F)c2)C(C(=O)OC)=C1C	-1.2	-53.4*	-36.8	9.9	-3.1
COc1ccccc1CC(=O)Nc1ccc(S(=O)(=O)N(C)C2CCN(C)CC2)cc1	7.8	-51.3*	-21.3	2.4	-3.0
CC1C(=O)N(Cc2cn(CCC3OCCCO3)nn2)CCS(=O)(=O)N1Cc1ccc(-c2ccncc2)cc1 (stereo not drawn)	x	-17.3	-9.2	x	x
N#C/C(=C\c1ccncc1)c1nc2ccccc2c(=O)[nH]1	-39.0*	-4.0	-1.3	7.3	-3.9
CCOc1cccc2sc(N(CCN(C)C)C(=O)c3cc4ccccc4cc3OC)nc12	-70.4*	-70.6*	-14.9	32.8*	6.0
O=C(Cc1nnc(CNC(=O)c2ccccc2)o1)Nc1cc(C(F)(F)F)ccc1Cl	17.9	x	x	0.5	-4.3
COCCOC(=O)c1c(C)oc2ccc(OCc3cc(C(=O)OC)oc3C)cc12	7.7	28.4	48.3*	7.0	-3.1
COc1cc(NC(=O)c2cc(S(=O)(=O)N3CCCCC3)c[nH]2)cc(OC)c1	-2.4	2.7	1.8	7.3	1.1
SMILES	D1 antagonist	D3 antag	DRD3 agonist	D1 ag	D1 PAM
COc1ccc(CNc2oc(COc3ccc(Cl)cc3)nc2C#N)cc1	-30.0*	2.1	2.0	3.9	-7.0
COc1ccccc1CNC(=O)CN1C(=O)COc2ccc(S(=O)(=O)N3CCCCC3)cc21	-0.3	-11.0	1.9	2.3	0.8
O=C(NCCSCc1ccco1)Nc1ccc(Cl)cc1	-30.3*	0.9	-3.3	6.0	-6.5
Cc1ccnc2nc(NC(=O)c3ccccc3Cl)nn12	-5.3	x	-9.3	0.5	3.5
CN1CCC(=NOc2ccc([N+](=O)[O-])cc2)CC1	-51.9*	9.0	-7.2	10.7	-9.2
CC(=O)c1sc2nc(-c3cccs3)cc(C(F)(F)F)c2c1N	5.2	0.0	3.6	180.0*	-0.1
CCOC(=O)c1ccc(-c2ccc(/C=C(\C#N)C(=O)Nc3cccc(C)c3)o2)cc1	2.0	x	-6.7	1.2	2.0
C=CC1CN(C(=O)OCC(Cl)(Cl)Cl)C2CC3c4ccc(OC)cc4NC3C3CC1C2CO3 (stereo not drawn)	x	0.2	-5.7	x	x
CCCCCCCCn1c(=O)c(C(=O)OC)c(N)c2ccccc21	-11.1	31.0	38.5*	12.8	-10.2
COc1ccc2sc(-c3ccc(S(C)(=O)=O)cc3)c(C#CCO)c2c1	x	30.1	3.3	x	x
O=C(Nc1ccccc1)c1cc(C2CCCCN2C(=O)CCc2ccccc2)on1 (stereo not drawn)	x	4.6	29.7	x	x
COc1cc(NC(=O)CNc2cccc(S(=O)(=O)N3CCOCC3)c2)cc(OC)c1	0.0	-21.2	-5.4	-0.3	-3.8
CN(C)CC(CCC(CN(C)C)C(=O)c1ccccc1)C(=O)c1ccccc1 (stereo not drawn)	6.0	-80.3*	-42.6	3.1	0.0
O=C(CSc1ncnc2c1cnn2-c1ccccc1)NC1CCCC1	-90.7*	7.1	13.4	9.4	-4.0
CCOc1ccccc1N1CCN(CC(O)COCc2cccs2)CC1 (stereo not drawn)	25.5	-84.5*	-25.3	0.9	-2.8
COc1ccc([C@H]2CC(=O)C=C(c3ccccc3OC)C2)cc1OC	-46.1*	22.8	3.9	1.0	-5.8
CN(C)S(=O)(=O)c1cccc(NC(=O)CSc2ncnc3ccccc23)c1	-15.2	0.0	64.5*	11.1	-3.4
COc1cc(NC(=O)c2cc3cccc(OC)c3o2)cc(C(=O)Nc2cccc(C(F)(F)F)c2)c1	-10.6	133.3	46.4*	5.5	-4.3
COc1ccc(NC(=O)CCC(=O)NCc2ccco2)c([N+](=O)[O-])c1	25.2	4.2	0.2	-0.2	6.1
CCN(Cc1ccccc1)C(=O)c1c(C)oc2ncn(C)c(=O)c12	1.5	x	-1.0	2.2	-6.2
CC(C)Nc1nc(NCCOc2ccccc2Cl)c2sc(-c3ccccc3)cc2n1	x	u	-9.6	x	x
O=C(c1ccc(Cl)cc1)c1cccc(O)c1	x	-18.9	-15.7	x	x
CCOC(=O)[C@@H]1[C@H]2COc3ccc(Br)cc3[C@H]2N2C(=O)N(c3ccc(OC)cc3)C(=O)[C@]12C	x	-62.4*	-13.9	x	x
CCOC(=O)c1ccc(NC(=O)CCC(=O)N2Cc3ccccc3Oc3ncccc32)cc1	9.4	x	-12.0	36.9*	2.9
O=[N+]([O-])c1cnccc1Nc1ccccc1	2.4	25.5	1.4	2.1	4.9
